# PubChem BioAssay (NCATS)
# Inconclusive results are not listed. A call without a number means that no potency is given here. Activity calls are given as the source filed them. Unless noted, calls follow the shape of the dose curve; as a rule, active = well fitted inhibition curve with a large enough effect; inconclusive = small, poorly fitted or top-dose-only effect; inactive = flat fitted curve, though single readings scatter.
# Legend:
# [1] = qHTS drug screen for cell cycle checkpoint inhibitors in PARPi-resistant BRCA-mutant ovarian cancer cell lines. (AID 1963452; calls by dose curve); conditions: PEO1/OlaR viability, CellTiter-Glo luminescence, 96 h, stronger effect = lower value
# In short: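 PEO1, PEO4 and PEO1/OlaR ovarian cancer cells, 600 per well, exposed 96 h at 37C to a dilution series. Viability read by CellTiter-Glo luminescence, normalized to DMSO and empty wells; activity summarized as Z-AUC.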
# [2] = qHTS for identification of novel therapeutic agents for treatment of microphthalmiaassociated transcription factor (MiT) renal cell carcinoma (RCC) (AID 1963991); conditions: CellTiter-Glo, 48 h, stronger effect = lower value
# In short: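 UOK109/UOK124/UOK145 (TFE3 fusions, three partners); 500 cells/well; MIPE v4.0, 1912 cpds, 11 conc.; 48 h, 37 C; CellTiter-Glo, 15 min RT; lum. Norm.: DMSO 100%, empty 0%.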
# [3] = qHTS profiling for inhibitors of Plasmodium falciparum proliferation (AID 504749); also: nearly all actives have a fitted effect of over 60% in size; also: potency is read from the fitted curve at half-maximal effect; conditions: P. falciparum in erythrocytes, SYBR Green DNA, 72 h
# In short: (§1)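 P. falciparum-infected erythrocytes (0.3% parasitemia, 2.5% hematocrit) incubated with compound 72 h at 37 C, 5% CO2. Parasite DNA detected by SYBR Green after lysis, overnight at room temperature; normalised to 0.29 uM artemisinin and DMSO.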
# 3D7 = assay: as above; conditions: P. falciparum in erythrocytes, SYBR Green DNA, 72 h; series mostly up to 28.7 µM
# In short: as §1
# 7G8 = assay: as above; conditions: P. falciparum in erythrocytes, SYBR Green DNA, 72 h; series mostly up to 28.7 µM
# In short: as §1
# AA1029 = assay: as above; conditions: P. falciparum in erythrocytes, SYBR Green DNA, 72 h; series mostly up to 28.7 µM
# In short: as §1
# AS120 = assay: as above; conditions: P. falciparum in erythrocytes, SYBR Green DNA, 72 h; series mostly up to 28.7 µM
# In short: as §1
# ATS189 = assay: as above; conditions: P. falciparum in erythrocytes, SYBR Green DNA, 72 h; series mostly up to 28.7 µM
# In short: as §1
# ATS95 = assay: as above; conditions: P. falciparum in erythrocytes, SYBR Green DNA, 72 h; series mostly up to 28.7 µM
# In short: as §1
# C2A = assay: as above; conditions: P. falciparum in erythrocytes, SYBR Green DNA, 72 h; series mostly up to 28.7 µM
# In short: as §1
# CP185 = assay: as above; conditions: P. falciparum in erythrocytes, SYBR Green DNA, 72 h; series mostly up to 28.7 µM
# In short: as §1
# CP191 = assay: as above; conditions: P. falciparum in erythrocytes, SYBR Green DNA, 72 h; series mostly up to 28.7 µM
# In short: as §1
# CP192 = assay: as above; conditions: P. falciparum in erythrocytes, SYBR Green DNA, 72 h; series mostly up to 28.7 µM
# In short: as §1
# CP194 = assay: as above; conditions: P. falciparum in erythrocytes, SYBR Green DNA, 72 h; series mostly up to 28.7 µM
# In short: as §1
# CP201 = assay: as above; conditions: P. falciparum in erythrocytes, SYBR Green DNA, 72 h; series mostly up to 28.7 µM
# In short: as §1
# CP203 = assay: as above; conditions: P. falciparum in erythrocytes, SYBR Green DNA, 72 h; series mostly up to 28.7 µM
# In short: as §1
# CP211 = assay: as above; conditions: P. falciparum in erythrocytes, SYBR Green DNA, 72 h; series mostly up to 28.7 µM
# In short: as §1
# [4] = measured here: PEO1 parental Z-AUC
# [5] = TFE3-RCC UOK109 viability, measured here: UOK109 Z-AUC
# [6] = TFE3-RCC viability, measured here: UOK124 Z-AUC
# [7] = TFE3-RCC viability, measured here: UOK145 Z-AUC
# [8] = at 28.7 µM (top of the series), parasite line A
# [9] = at 28.7 µM (top of the series), parasite line B
structure (smiles),measurement,setting,value
CCC1(C)CC(=O)NC1=O (stereo not drawn),Z-AUC,[1],1.49 (inactive)
same,Z-AUC,[1]; [4],1.31
same,Z-AUC,[1]; measured here: PEO4 Z-AUC,1.61
same,z-score,[2]; [5],0.867
same,z-score,[2]; [6],0.609
same,z-score,[2]; [7],0.715
COc1nc(C)nc(Cl)c1NC1=NCCN1,Z-AUC,[1],-0.0792 (inactive)
same,Z-AUC,[1]; [4],-0.161
same,Z-AUC,[1]; measured here: PEO4 Z-AUC,0.307
same,z-score,[2]; [5],0.168
same,z-score,[2]; [6],0.306
same,z-score,[2]; [7],0.251
same,"activity, negative = inhibition","[3]; at 12.8 µM (top of the series), parasite line A",1.48% (inactive)
same,"activity, negative = inhibition","[3]; at 12.8 µM (top of the series), parasite line B",0.89% (inactive)
same,Potency,3D7,inactive
same,Potency,7G8,inactive
same,Potency,AA1029,inactive
same,Potency,AS120,inactive
same,Potency,ATS189,inactive
same,Potency,ATS95,inactive
same,Potency,C2A,inactive
same,Potency,CP185,inactive
same,Potency,CP191,inactive
same,Potency,CP192,inactive
same,Potency,CP194,inactive
same,Potency,CP201,inactive
same,Potency,CP203,inactive
same,Potency,CP211,inactive
COc1ccccc1N1CCN(CC(O)COc2cccc3ccccc23)CC1 (stereo not drawn),Z-AUC,[1],-0.153 (inactive)
same,Z-AUC,[1]; [4],0.273
same,Z-AUC,[1]; measured here: PEO4 Z-AUC,0.504
same,z-score,[2]; [5],0.719
same,z-score,[2]; [6],0.448
same,z-score,[2]; [7],-1.51
same,"activity, negative = inhibition",[3]; [8],-3.66% (inactive)
same,"activity, negative = inhibition",[3]; [9],-18.8% (inactive)
same,Potency,3D7,inactive
same,Potency,7G8,11.2 µM (active)
same,Potency,AA1029,inactive
same,Potency,AS120,inactive
same,Potency,ATS189,inactive
same,Potency,ATS95,inactive
same,Potency,C2A,inactive
same,Potency,CP185,inactive
same,Potency,CP191,inactive
same,Potency,CP192,inactive
same,Potency,CP194,inactive
same,Potency,CP201,inactive
same,Potency,CP203,inactive
same,Potency,CP211,inactive
CC1COc2c(N3CCN(C)CC3)c(F)cc3c(=O)c(C(=O)O)cn1c23 (stereo not drawn),Z-AUC,[1],-0.369 (inactive)
same,Z-AUC,[1]; [4],0.841
same,Z-AUC,[1]; measured here: PEO4 Z-AUC,-0.196
COc1ccc2[nH]cc(CCNC(C)=O)c2c1,Z-AUC,[1],1.13 (inactive)
same,Z-AUC,[1]; [4],1.56
same,Z-AUC,[1]; measured here: PEO4 Z-AUC,1.13
same,"activity, negative = inhibition",[3]; [8],6.49% (inactive)
same,"activity, negative = inhibition",[3]; [9],12.1% (inactive)
same,Potency,3D7,inactive
same,Potency,7G8,inactive
same,Potency,AA1029,inactive
same,Potency,AS120,inactive
same,Potency,ATS189,inactive
same,Potency,ATS95,inactive
same,Potency,C2A,inactive
same,Potency,CP185,inactive
same,Potency,CP191,inactive
same,Potency,CP192,inactive
same,Potency,CP194,inactive
same,Potency,CP201,inactive
same,Potency,CP203,inactive
same,Potency,CP211,inactive
CCOC(=O)C(C)(C)Oc1ccc(Cl)cc1,Z-AUC,[1],0.714 (inactive)
same,Z-AUC,[1]; [4],0.586
same,Z-AUC,[1]; measured here: PEO4 Z-AUC,0.762
same,z-score,[2]; [5],-1.29
same,z-score,[2]; [6],0.307
same,z-score,[2]; [7],0.606
same,"activity, negative = inhibition",[3]; [8],5.66% (inactive)
same,"activity, negative = inhibition",[3]; [9],12.1% (inactive)
same,Potency,3D7,inactive
same,Potency,7G8,inactive
same,Potency,AA1029,inactive
same,Potency,AS120,inactive
same,Potency,ATS189,inactive
same,Potency,ATS95,inactive
same,Potency,C2A,inactive
same,Potency,CP185,inactive
same,Potency,CP191,inactive
same,Potency,CP192,inactive
same,Potency,CP194,inactive
same,Potency,CP201,inactive
same,Potency,CP203,inactive
same,Potency,CP211,inactive
O=c1c(-c2ccc(O)cc2)coc2cc(O)cc(O)c12,Z-AUC,[1],0.848 (inactive)
same,Z-AUC,[1]; [4],0.793
same,Z-AUC,[1]; measured here: PEO4 Z-AUC,-0.435
same,"activity, negative = inhibition",[3]; [8],-2.63% (inactive)
same,"activity, negative = inhibition",[3]; [9],-14.6% (inactive)
same,Potency,3D7,inactive
same,Potency,7G8,inactive
same,Potency,AA1029,inactive
same,Potency,AS120,inactive
same,Potency,ATS189,inactive
same,Potency,ATS95,inactive
same,Potency,C2A,inactive
same,Potency,CP185,inactive
same,Potency,CP191,inactive
same,Potency,CP192,inactive
same,Potency,CP194,inactive
same,Potency,CP201,inactive
same,Potency,CP203,inactive
same,Potency,CP211,inactive
